According to the supplement of paper PMC3545927:
The other results are listed elsewhere or left out. No count for the full screen is at hand.

Target: furin, P09958
Assay: furin cleavage Z-score vs untreated control; higher = more cleavage, active = 3.5 or more, inactive = 1 or less, 8 variable residues between constant flanks
Summary of the method: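 Furin cleavage was scored on 8-mer peptides joined to a cDNA oligonucleotide and bound to magnetic beads at the N-terminus. Digestion with purified furin (1:10 enzyme:substrate, 0.01 ml, 50 mM HEPES pH 7.5, CaCl2, NaCl) lasted 7.5, 15 or 30 min. Freed DNA was tagged with adapters by PCR, sequenced and counted; the cleavage Z-score is the lowess-adjusted log count versus furin-free reactions, scaled by median absolute deviation.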

Sequence of furin, P09958 (P09958 whole entry): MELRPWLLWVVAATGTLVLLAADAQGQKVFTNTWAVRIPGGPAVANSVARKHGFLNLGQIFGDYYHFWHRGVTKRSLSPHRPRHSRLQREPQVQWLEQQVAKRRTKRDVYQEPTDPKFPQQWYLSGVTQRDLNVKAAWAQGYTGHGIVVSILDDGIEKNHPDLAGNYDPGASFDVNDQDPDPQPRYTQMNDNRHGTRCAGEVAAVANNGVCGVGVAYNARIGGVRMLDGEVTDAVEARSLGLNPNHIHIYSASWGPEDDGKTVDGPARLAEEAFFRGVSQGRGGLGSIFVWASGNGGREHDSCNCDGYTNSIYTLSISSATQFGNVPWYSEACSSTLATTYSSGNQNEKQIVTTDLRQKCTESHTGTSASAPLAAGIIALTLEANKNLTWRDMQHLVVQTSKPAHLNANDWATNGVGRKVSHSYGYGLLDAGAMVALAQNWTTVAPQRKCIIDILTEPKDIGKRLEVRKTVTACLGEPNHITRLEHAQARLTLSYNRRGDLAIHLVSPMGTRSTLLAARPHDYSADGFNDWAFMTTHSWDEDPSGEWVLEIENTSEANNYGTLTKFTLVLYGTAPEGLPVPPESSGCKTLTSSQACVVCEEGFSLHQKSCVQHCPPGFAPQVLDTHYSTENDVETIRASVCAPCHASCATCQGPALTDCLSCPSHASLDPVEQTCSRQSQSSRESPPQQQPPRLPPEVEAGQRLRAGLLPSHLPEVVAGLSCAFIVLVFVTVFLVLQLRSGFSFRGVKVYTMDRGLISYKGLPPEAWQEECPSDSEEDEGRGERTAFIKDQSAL

Row | Sequence | furin cleavage Z-score (7.5 min) | furin cleavage Z-score (15 min) | furin cleavage Z-score (30 min)
1 | CATNPKPQKKAGNASASA [HC162] | -1.19 (inactive) | -0.825 (inactive) | -2.33 (inactive)
2 | CASAPCSAHLAGNASASA [HC2483] | -0.101 (inactive) | 0.964 (inactive) | 0.332 (inactive)
3 | CATVATRDGKAGNASASA [HC283] | -0.692 (inactive) | -1.6 (inactive) | -0.623 (inactive)
4 | CARQPRKQGGAGNASASA [FS-2445] | -0.459 (inactive) | 0.227 (inactive) | 0.306 (inactive)
5 | CARFLRSKTLAGNASASA [FS-2415] | 0.914 (inactive) | 1.56 | 0.306 (inactive)
6 | CARDERSWFRAGNASASA [FS-2901] | 0.291 (inactive) | -0.493 (inactive) | 0.641 (inactive)
7 | CARFFRSACSAGNASASA [FS-1820] | 0.97 (inactive) | 0.0813 (inactive) | -0.895 (inactive)
8 | CARFVRSVMSAGNASASA [FS-3248] | 4.15 (active) | 5.68 (active) | 5.23 (active)
9 | CARMLRSVFSAGNASASA [FS-1831] | -0.826 (inactive) | -0.551 (inactive) | 1.65
10 | CANFKRSVASAGNASASA [FS-1847] | 0.0489 (inactive) | 1.11 | 0.734 (inactive)
11 | CARFLRSVMSAGNASASA [FS-1821] | 1.23 | 4.09 (active) | 5.69 (active)
12 | CARSKRTEQDAGNASASA [FS-2088] | -0.228 (inactive) | 1.41 | 1.56
13 | CARFSRTVQDAGNASASA [FS-2668] | 2.27 | 2.81 | 4.69 (active)
14 | CARFIRSVMSAGNASASA [FS-3246] | 5.54 (active) | 5.87 (active) | 8.7 (active)
15 | CADNEVVTSTAGNASASA [HC2301] | -1.07 (inactive) | -0.505 (inactive) | 0.105 (inactive)
16 | CAQSFQVAHLAGNASASA [HC771] | 0.912 (inactive) | 0.131 (inactive) | 0.722 (inactive)
17 | CAEVVTNTWVAGNASASA [HC158] | -1.52 (inactive) | -0.248 (inactive) | -0.0393 (inactive)
18 | CAFCHSKKKCAGNASASA [HC857] | -1.27 (inactive) | -0.504 (inactive) | -0.238 (inactive)
19 | CAALAAYCLSAGNASASA [HC995] | 1.28 | -0.793 (inactive) | 0.489 (inactive)
20 | CARFVRFVPLAGNASASA [FS-1706] | 1.17 | 1.76 | 4.38 (active)
21 | CARFVRDACAAGNASASA [FS-2928] | 0.546 (inactive) | 1.42 | 3.66 (active)
22 | CADDGRTCVDAGNASASA [FS-1981] | -1.75 (inactive) | -1.46 (inactive) | -0.526 (inactive)
23 | CARFDRQASAAGNASASA [FS-2011] | -0.397 (inactive) | -0.361 (inactive) | -1.3 (inactive)
24 | CAREKKDVPLAGNASASA [FS-3187] | 0.508 (inactive) | 2.05 | -1.3 (inactive)
25 | CARTRKFVVDAGNASASA [FS-2315] | 0.233 (inactive) | -0.721 (inactive) | -0.0413 (inactive)
26 | CARLRRVICAAGNASASA [FS-2997] | -0.794 (inactive) | -0.656 (inactive) | -0.232 (inactive)
27 | CARFIRGVVDAGNASASA [FS-2332] | 3.17 | 2.98 | 5.27 (active)
28 | CARSLRFVTLAGNASASA [FS-1793] | 0.3 (inactive) | 1.63 | 1.68
